Where “and” joins values, the source holds several entries; their conditions need not be identical. Equal entries are not always repeated. A number with no mark means an inactive call. Where a call stands in place of a potency, no number is given. Calls of active or inactive are those of the source. Unless noted, calls follow the shape of the dose curve; as a rule, active = well fitted curve in the direction sought with a large enough effect in the repeat runs; inconclusive = weak or mixed curves; inactive = no such curve, though single readings can be large; an effect the other way counts as inactive or inconclusive.
What was measured:
[1] = qHTS assay to identify small molecule antagonists of the thyroid receptor (TR) signaling pathway - cell viability counter screen (AID 743064); also: nearly all actives have a fitted effect of over 50% in size; also: potency is read from the fitted curve at half-maximal effect
Method in brief: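 Compounds were tested on GH3.TRE-Luc cells in the presence of T3 at 1 nM final. Following 23.5 h at 37 °C, cell viability was quantified by CellTiter-Fluor.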

[2] = system: thyroid hormone receptor (rat, GH3 cells); assay: qHTS assay to identify small molecule agonists of the thyroid receptor (TR) signaling pathway (AID 743066; calls by dose curve)
[3] = qHTS assay to identify small molecule antagonists of the estrogen receptor alpha (ER-alpha) signaling pathway - cell viability counter screen (AID 743074; calls by dose curve; also: nearly all actives have a fitted effect of over 45% in size; also: potency is read from the fitted curve at half-maximal effect)
[4] = target: Estrogen receptor (Homo sapiens) (UniProt P03372); assay: qHTS assay to identify small molecule agonists of the estrogen receptor alpha (ER-alpha) signaling pathway (AID 743075; calls by dose curve; also: potency is read from the fitted curve at half-maximal effect); conditions: HEK293 ER-alpha-UAS-bla, beta-lactamase FRET ratio, 18 h; activation: at 70.1 µM (top of the series)
Sequence of Estrogen receptor (Homo sapiens) (P03372 whole entry, looked up): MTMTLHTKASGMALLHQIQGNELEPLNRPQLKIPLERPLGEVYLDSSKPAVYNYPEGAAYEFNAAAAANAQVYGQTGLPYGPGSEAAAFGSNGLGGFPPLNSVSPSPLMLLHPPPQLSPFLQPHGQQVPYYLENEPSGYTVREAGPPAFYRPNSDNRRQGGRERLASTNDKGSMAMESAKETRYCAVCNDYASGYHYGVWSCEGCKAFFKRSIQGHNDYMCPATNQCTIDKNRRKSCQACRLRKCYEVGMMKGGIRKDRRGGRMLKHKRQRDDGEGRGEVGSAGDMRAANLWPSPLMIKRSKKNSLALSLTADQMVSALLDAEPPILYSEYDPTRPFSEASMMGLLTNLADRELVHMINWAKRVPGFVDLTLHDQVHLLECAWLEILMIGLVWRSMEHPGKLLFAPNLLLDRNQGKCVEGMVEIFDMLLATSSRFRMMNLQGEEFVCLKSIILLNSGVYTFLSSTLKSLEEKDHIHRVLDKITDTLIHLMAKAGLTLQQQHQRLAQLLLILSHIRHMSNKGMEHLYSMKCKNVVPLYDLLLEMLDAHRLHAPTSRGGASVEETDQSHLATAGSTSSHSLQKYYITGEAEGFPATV

[5] = target: Estrogen receptor (Homo sapiens) (UniProt P03372); assay: qHTS assay to identify small molecule agonists of the estrogen receptor alpha (ER-alpha) signaling pathway using the BG1 cell line (AID 743079); conditions: BG1Luc4E2 cells, ERE-luciferase agonist, 22 h; for activation: at 70.3 µM (top of the series); also: potency is read from the fitted curve at half-maximal effect; as to all read-outs here: nearly all actives have a fitted effect of over 20% in size
[6] = qHTS assay to identify small molecule antagonists of the estrogen receptor alpha (ER-alpha) signaling pathway using the BG1 cell line - cell viability counter screen (AID 743081);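 also: compound given together with 17beta-estradiol as the ER stimulus; nearly all actives have a fitted effect of over 45% in size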; also: potency is read from the fitted curve at half-maximal effect
Aromatase (Homo sapiens) = Aromatase (Homo sapiens) (UniProt P11511); assay: qHTS assay to identify aromatase inhibitors (AID 743083); also: nearly all actives have a fitted effect of over 55% in size; also: potency is read from the fitted curve at half-maximal effect
Sequence of Aromatase (Homo sapiens) (P11511 whole entry, looked up): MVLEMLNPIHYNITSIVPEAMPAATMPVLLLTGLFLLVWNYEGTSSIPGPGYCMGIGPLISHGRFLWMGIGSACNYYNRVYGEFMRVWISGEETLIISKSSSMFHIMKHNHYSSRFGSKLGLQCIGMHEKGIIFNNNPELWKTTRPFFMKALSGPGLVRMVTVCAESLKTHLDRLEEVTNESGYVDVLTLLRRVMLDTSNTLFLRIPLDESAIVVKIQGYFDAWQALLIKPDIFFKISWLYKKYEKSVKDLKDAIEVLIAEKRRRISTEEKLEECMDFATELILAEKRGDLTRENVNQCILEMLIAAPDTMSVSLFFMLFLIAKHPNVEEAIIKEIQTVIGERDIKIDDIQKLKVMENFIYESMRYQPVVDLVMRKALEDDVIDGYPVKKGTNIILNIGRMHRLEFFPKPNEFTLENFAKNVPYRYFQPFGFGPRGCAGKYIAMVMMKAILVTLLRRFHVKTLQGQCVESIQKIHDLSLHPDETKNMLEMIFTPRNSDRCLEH

[7] = qHTS assay to identify aromatase inhibitors - cell viability counter screen (AID 743084);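 also: cells stimulated with testosterone during compound exposure; nearly all actives have a fitted effect of over 55% in size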; also: potency is read from the fitted curve at half-maximal effect
[8] = target: Aryl hydrocarbon receptor (Homo sapiens) (UniProt P35869); assay: qHTS assay to identify small molecule that activate the aryl hydrocarbon receptor (AhR) signaling pathway (AID 743085); also: nearly all actives have a fitted effect of over 15% in size; also: potency is read from the fitted curve at half-maximal effect;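 as to activation: HG2L7.5c1 human HepG2 liver cells with stably integrated DRE-driven firefly reporter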
Sequence of Aryl hydrocarbon receptor (Homo sapiens) (P35869 whole entry, looked up): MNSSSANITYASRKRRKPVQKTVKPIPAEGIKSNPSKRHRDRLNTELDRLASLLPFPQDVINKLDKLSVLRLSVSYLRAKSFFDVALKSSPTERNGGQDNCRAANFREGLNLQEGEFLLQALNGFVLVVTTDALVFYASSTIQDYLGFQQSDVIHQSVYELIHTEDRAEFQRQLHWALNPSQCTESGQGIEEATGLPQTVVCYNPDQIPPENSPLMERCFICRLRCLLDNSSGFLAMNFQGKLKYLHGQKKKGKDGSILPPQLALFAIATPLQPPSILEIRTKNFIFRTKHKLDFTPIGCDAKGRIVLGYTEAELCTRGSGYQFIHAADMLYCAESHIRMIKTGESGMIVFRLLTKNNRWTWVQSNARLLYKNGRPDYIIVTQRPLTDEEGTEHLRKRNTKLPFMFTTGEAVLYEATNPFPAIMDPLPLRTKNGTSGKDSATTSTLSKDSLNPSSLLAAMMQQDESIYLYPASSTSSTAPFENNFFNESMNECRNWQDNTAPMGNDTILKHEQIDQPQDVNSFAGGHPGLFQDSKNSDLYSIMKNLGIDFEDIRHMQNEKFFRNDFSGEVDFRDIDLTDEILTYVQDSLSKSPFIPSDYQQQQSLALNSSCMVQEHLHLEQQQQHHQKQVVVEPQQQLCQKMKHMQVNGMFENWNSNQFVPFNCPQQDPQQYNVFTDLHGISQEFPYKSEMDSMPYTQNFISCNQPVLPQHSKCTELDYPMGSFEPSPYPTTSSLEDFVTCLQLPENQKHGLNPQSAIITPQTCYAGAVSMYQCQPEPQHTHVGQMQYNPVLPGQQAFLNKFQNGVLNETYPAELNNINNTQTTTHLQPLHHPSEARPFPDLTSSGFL
Method in brief: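 24 h compound exposure, 37C, HepG2-derived HG2L7.5c1 cells with DRE-responsive luciferase. Readouts: fluorescence viability, then luminescence at room temperature after 30 min.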

[9] = qHTS assay to identify small molecule antagonists of the peroxisome proliferator-activated receptor gamma (PPARg) signaling pathway - cell viability counter screen (AID 743194); also: nearly all actives have a fitted effect of over 55% in size; also: potency is read from the fitted curve at half-maximal effect
Method in brief: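 PPARg-UAS-bla HEK293H cells were plated, rested 5 h at 37 C, then treated with compounds plus rosiglitazone (50 nM final) for 17 h at 37 C; viability was then read by CellTiter-Glo luminescence after 30 min at room temperature.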

[10] = target: Peroxisome proliferator-activated receptor gamma (Homo sapiens) (UniProt P37231); assay: qHTS assay to identify small molecule antagonists of the peroxisome proliferator-activated receptor gamma (PPARg) signaling pathway (AID 743191; calls by dose curve; also: nearly all actives have a fitted effect of over 30% in size; also: potency is read from the fitted curve at half-maximal effect)
Sequence of Peroxisome proliferator-activated receptor gamma (Homo sapiens) (P37231 whole entry, looked up): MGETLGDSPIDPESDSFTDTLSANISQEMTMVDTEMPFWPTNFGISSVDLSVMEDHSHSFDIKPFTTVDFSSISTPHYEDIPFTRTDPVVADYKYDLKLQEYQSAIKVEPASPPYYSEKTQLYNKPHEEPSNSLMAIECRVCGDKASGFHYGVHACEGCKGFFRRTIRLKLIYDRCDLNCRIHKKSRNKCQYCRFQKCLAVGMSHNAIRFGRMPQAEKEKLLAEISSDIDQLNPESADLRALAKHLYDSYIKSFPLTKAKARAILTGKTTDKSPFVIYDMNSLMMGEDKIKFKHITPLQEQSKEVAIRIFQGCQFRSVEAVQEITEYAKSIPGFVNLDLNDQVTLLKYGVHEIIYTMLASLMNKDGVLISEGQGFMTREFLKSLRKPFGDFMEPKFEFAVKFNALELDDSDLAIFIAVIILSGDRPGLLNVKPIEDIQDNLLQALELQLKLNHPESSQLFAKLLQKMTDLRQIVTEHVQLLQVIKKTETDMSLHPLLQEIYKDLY
Method in brief: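 GeneBLAzer PPARg UAS-bla HEK293H cells carrying a UAS-driven beta-lactamase reporter were plated at 3000 cells/well, preincubated 5 h at 37C, then given compound for 17 h at 37C; LiveBLAzer B/G FRET substrate was read after 1 h at room temperature.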

[11] = qHTS assay for small molecule activators of the heat shock response signaling pathway - cell viability counter screen (AID 743209); also: nearly all actives have a fitted effect of over 50% in size; also: potency is read from the fitted curve at half-maximal effect
Method in brief: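 To flag cytotoxic compounds, HSE-bla HeLa cells plated at 1500 cells/well were dosed for 5 h at 37 C, followed by the reporter FRET read and then CellTiter-Glo, with luminescence recorded 30 min after reagent addition.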

[12] = qHTS assay for small molecule activators of the heat shock response signaling pathway (AID 743210; active = well fitted activation curve with a large enough effect in the signal ratio in the repeat runs, with a control signal flat, not every such curve was filed as active; inconclusive = weak or mixed curves; the % refers to the signal ratio;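 also: HeLa cells with beta-lactamase reporter driven by heat shock elements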)
Method in brief: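 Activation of heat shock element-controlled beta-lactamase expression is measured in HeLa cells by LiveBLAzer FRET fluorescence, with compound exposure lasting 5 h at 37 C and substrate loading 2.5 h at room temperature.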

[13] = qHTS assay to identify small molecule that activate the aryl hydrocarbon receptor (AhR) signaling pathway - cell viability counter screen (AID 743086); also: nearly all actives have a fitted effect of over 45% in size; also: potency is read from the fitted curve at half-maximal effect
Method in brief: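 HepG2-AhR-luc (HG2L7.5c1) cells, 4000/well, were preincubated 5 h at 37C, exposed to compound in qHTS format for 24 hr at 37C, then given CellTiter-Fluor for 30 min; viability was read as fluorescence in the reporter wells.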

[14] = target: Estrogen receptor (Homo sapiens) (UniProt P03372); assay: qHTS assay to identify small molecule antagonists of the estrogen receptor alpha (ER-alpha) signaling pathway (AID 743069; active = well fitted curve in the direction sought with a large enough effect in the signal ratio in the repeat runs, not every such curve was filed as active; inconclusive = weak or mixed curves, or effect the other way; inactive = no such curve, though single readings can be large or run the other way; the % refers to the signal ratio; also: potency is read from the fitted curve at half-maximal effect)
Method in brief: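 Screening used a UAS-driven beta-lactamase reporter integrated into HEK293 cells expressing ER-alpha, stimulated with 17beta-estradiol alongside test compounds over 18 hr at 37C; signal came from LiveBLAzer B/G FRET fluorescence.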

[15] = target: Peroxisome proliferator-activated receptor gamma (Homo sapiens) (UniProt P37231); assay: qHTS assay to identify small molecule agonists of the peroxisome proliferator-activated receptor gamma (PPARg) signaling pathway (AID 743094; active = well fitted activation curve with a large enough effect in the signal ratio in the repeat runs, not every such curve was filed as active; inconclusive = weak or mixed curves, or effect the other way; inactive = no such curve, though single readings can be large or run the other way; the % refers to the signal ratio; also: potency is read from the fitted curve at half-maximal effect)
Method in brief: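 Fluorescence-based beta-lactamase readout in HEK293H PPARg UAS-bla cells after 17 h compound exposure (37C) and 1 h B/G FRET substrate incubation at room temperature.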

[16] = qHTS assay for small molecule agonists of the antioxidant response element (ARE) signaling pathway - cell viability counter screen (AID 743203; calls by dose curve; also: nearly all actives have a fitted effect of over 55% in size; also: potency is read from the fitted curve at half-maximal effect)
Method in brief: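 Parallel cytotoxicity read-out for the ARE-bla screen: HepG2 reporter cells, 16 hrs with compounds, then CellTiter-Glo luminescence.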

[17] = qHTS assay to identify small molecule antagonists of the estrogen receptor alpha (ER-alpha) signaling pathway using the BG1 cell line (AID 743080; calls by dose curve;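 also: BG1 cells stimulated with 17beta-estradiol alongside compound; nearly all actives have a fitted effect of over 25% in size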)
Method in brief: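 Luminescence from a 4×ERE-luciferase reporter in BG1-Luc-4E2 cells served as read-out. Cells, pre-cultured 5 days in stripped-serum phenol-red-free medium, were exposed to compound with 17beta-estradiol co-stimulation for 21.5 h at 37 C.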

[18] = qHTS assay for small molecule agonists of the antioxidant response element (ARE) signaling pathway (AID 743202; active = well fitted activation curve with a large enough effect in the signal ratio in the repeat runs, not every such curve was filed as active; inconclusive = weak or mixed curves, or effect the other way; inactive = no such curve, though single readings can be large or run the other way; the % refers to the signal ratio)
Method in brief: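 Steps: seed ARE-bla HepG2 cells (2,000/well); incubate 5 h at 37 C; add compounds by pin tool; incubate 16 h at 37 C; add FRET substrate; read fluorescence after 2 h at RT.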

[19] = qHTS assay to identify small molecule antagonists of the thyroid receptor (TR) signaling pathway (AID 743065)
Method in brief: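 GH3.TRE-Luc rat pituitary cells carrying two TR response elements driving luciferase were plated for 4 h, given compound plus 1 nM T3 (final), and incubated 23.5 h at 37 C. ONE-Glo luminescence measured reporter inhibition; CellTiter-Fluor fluorescence tracked cytotoxicity.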

C[C@H](CCC(=O)O)[C@H]1CC[C@H]2[C@@H]3CC[C@@H]4C[C@H](O)CC[C@]4(C)[C@H]3CC[C@]12C
Potency [1]: 27.2 µM (active) and 54.5 µM (active)
Potency [2]: inactive
Potency [3]: 54.9 µM (active)
Potency [4]: inactive
activation [5]: -1.63% and -14.3%
Potency [6]: inactive
Potency (Aromatase (Homo sapiens)): inactive
Potency [7]: inactive
Potency [8]: inactive
Potency [9]: 21.8 µM (active) and 49 µM (active)

O=C1c2c(O)ccc(Nc3ccc(CCO)cc3)c2C(=O)c2c([N+](=O)[O-])ccc(O)c21
Potency [1]: 61.1 µM (active)
Potency [2]: inactive
Potency [3]: inactive
Potency [4]: inactive
activation [5]: -6.57%
Potency [7]: 54.5 µM (active)
Potency [8]: 6.86 µM (active)
Potency [10]: 54.9 µM (active)
Potency [9]: inactive
Potency [11]: inactive
Potency [12]: inactive

CCN(Cc1cccnc1)C(=O)c1cccc(Cl)c1[C@]1(C)C(=O)N(Cc2ccc(OC)cc2OC)c2ccc(Cl)cc21
Potency [1]: 4.54 µM (active)
Potency [2]: inactive
Potency [3]: inactive
Potency (Aromatase (Homo sapiens)): 16.1 µM (active)
Potency [7]: 16.1 µM (active)
Potency [8]: inactive
Potency [13]: 11.4 µM (active)
Potency [11]: inactive

Cc1cc2c(cc1C(F)(F)F)N(C(=O)Nc1ccc(Oc3cccnc3C)nc1)CC2
Potency [1]: inactive
Potency [2]: inactive
Potency [14]: inactive
Potency [3]: inactive
Potency [4]: inactive
Potency [6]: inactive
Potency [8]: inactive
Potency [13]: inactive
Potency [15]: inactive
Potency [9]: inactive
Potency [16]: 34.9 µM (active)
Potency [11]: inactive

N=C1C=CC(=C(c2ccc(N)cc2)c2ccc(N)cc2)C=C1
Potency [1]: 9.69 µM (active)
Potency [3]: 1.38 µM (active)
Potency [6]: 13.7 µM (active)
Potency (Aromatase (Homo sapiens)): 4.86 µM (active)
Potency [7]: 8.63 µM (active)
Potency [8]: inactive
Potency [13]: 17.2 µM (active)
Potency [15]: inactive
Potency [9]: 6.92 µM (active)
Potency [11]: 30.9 µM (active)

CCCCCCCC/C=C/CCCCCCCC1=NCCN1CCO
Potency [1]: 21.7 µM (active)
Potency [2]: inactive
Potency (Aromatase (Homo sapiens)): 48.6 µM (active)
Potency [7]: 48.6 µM (active)
Potency [8]: inactive
Potency [9]: 43.6 µM (active)
Potency [11]: 19.5 µM (active)

Cc1onc(-c2c(Cl)cccc2Cl)c1C(=O)N[C@@H]1C(=O)N2[C@@H]1SC(C)(C)[C@@H]2C(=O)O
Potency [1]: inactive
Potency [2]: inactive
Potency [3]: inactive
Potency [6]: inactive
Potency (Aromatase (Homo sapiens)): inactive
Potency [7]: inactive
Potency [8]: inactive
Potency [13]: inactive
Potency [15]: inactive
Potency [10]: inactive
Potency [16]: inactive
Potency [11]: inactive

CCCCCCCCOC(=O)c1ccc(O)cc1
Potency [1]: 61.1 µM (active)
Potency [2]: inactive
Potency [3]: inactive
Potency [4]: 61.4 µM [inconclusive] (active) and 43.7 µM [activator] (active)
Potency [5]: 7.67 µM (active) and 17.2 µM (active)
Potency [17]: inactive
Potency [6]: inactive
Potency (Aromatase (Homo sapiens)): 21.6 µM (active) and 54.5 µM (active)
Potency [13]: inactive
Potency [18]: inactive

CC(C)(C)c1ccc(C(=O)CCCN2CCC(OC(c3ccccc3)c3ccccc3)CC2)cc1
Potency [1]: 11.9 µM (active)
Potency [3]: 23.9 µM (active)
Potency (Aromatase (Homo sapiens)): inactive
Potency [7]: inactive
Potency [16]: 29.8 µM (active)
Potency [11]: 29.8 µM (active)

C=CC(=O)OCC(CO)(COC(=O)C=C)COC(=O)C=C
Potency [1]: 2.44 µM (active) and 2.17 µM (active)
Potency [2]: inactive
Potency [3]: 39 µM (active) and 49 µM (active)
Potency [4]: 13.9 µM [inconclusive] (active) and 12.3 µM [inconclusive] (active)
Potency [6]: 27.4 µM (active) and 27.3 µM (active)
Potency (Aromatase (Homo sapiens)): 2.74 µM (active) and 5.45 µM (active)
Potency [7]: 2.18 µM (active) and 4.86 µM (active)
Potency [8]: inactive
Potency [13]: 13.7 µM (active) and 27.3 µM (active)
Potency [9]: 11 µM (active) and 4.36 µM (active)
Potency [16]: 61.3 µM (active) and 30.6 µM (active)
Potency [11]: 3.9 µM (active) and 2.45 µM (active)

Cc1cc(O)c(Cl)c(C)c1Cl
Potency [19]: 24.3 µM (active)
Potency [2]: inactive
Potency [4]: inactive
Potency [6]: inactive
Potency (Aromatase (Homo sapiens)): 48.6 µM (active)
Potency [7]: 61.1 µM (active)
Potency [8]: inactive
Potency [15]: inactive
Potency [11]: 38.9 µM (active)

Oc1ccc(Cl)cc1Sc1cc(Cl)ccc1O
Potency [19]: 5.96 µM (active) and 2.73 µM (active)
Potency [2]: inactive
Potency [3]: 19 µM (active) and 38.8 µM (active)
Potency [4]: inactive
Potency [6]: inactive
Potency (Aromatase (Homo sapiens)): 26.6 µM (active) and 27.3 µM (active)
Potency [8]: inactive
Potency [13]: inactive
Potency [15]: inactive
Potency [10]: 13.3 µM (active)
Potency [9]: 4.89 µM (active) and 5.96 µM (active)
Potency [16]: 61 µM (active) and 29.8 µM (active)
Potency [11]: 38.8 µM (active)

CCc1oc2ccccc2c1C(=O)c1cc(Br)c(O)c(Br)c1
Potency [19]: 26.6 µM (active)
Potency [2]: inactive
Potency [14]: 10.7 µM [inconclusive] (active)
Potency [3]: inactive
Potency [4]: inactive
activation [5]: -23.9%
Potency [17]: inactive
Potency [6]: inactive
Potency (Aromatase (Homo sapiens)): inactive
Potency [7]: inactive
Potency [15]: 3.01 µM (active)
Potency [16]: 23.7 µM (active)
Potency [11]: inactive
